Here are results for eleven compounds from PubChem BioAssay (NCATS).

Where “and” joins values, the source holds several entries; their conditions need not be identical. Equal values may be shown once. Results filed as inconclusive are left out. Calls of active or inactive are those of the source. Calls come from the whole dose curve; as a rule, active = well fitted inhibition curve with a large enough effect; inconclusive = small, poorly fitted or top-dose-only effect; inactive = flat fitted curve, though single readings scatter.
% is set by controls: 0 for no effect and ±100 for the full control effect.

A short description of the test: Drug repurposing screens with cells derived from glioblastoma tumor samples (AID 1345199). Note: nearly all actives have a fitted effect of over 40% in size. As to conditions: GBM patient neurospheres viability, ATP luminescence, 48 h; at 45.9 µM (top of the series); tumour line B. The procedure, abridged:
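Four patient lines of CD133+ GBM neurospheres were screened at several concentrations; hits were retested in those lines plus three slower-growing GBM lines, using 48-hour treatment and ATP-based viability.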
Regarding `C[N+](C)(C)CCOP(=O)(O)OP(=O)([O-])OC[C@H]1O[C@@H](n2ccc(N)nc2=O)[C@H](O)[C@@H]1O`, the activity, negative = cell killing is -6.25% (inactive) and -7.43% (inactive).
With `CCCCC[C@H](O)/C=C/[C@@H]1[C@@H](C/C=C\CCCC(=O)O)[C@@H](O)C[C@H]1O`, the activity, negative = cell killing was 1.47% (inactive).
In the case of `CC(C)Cc1ccc([C@H](C)C(=O)O)cc1` it was 4.71% (inactive).
For the compound `CO/N=C(\C(=O)N[C@@H]1C(=O)N2C(C(=O)O)=C(COC(C)=O)CS[C@H]12)c1csc(N)n1` (stereo in doubt), the activity, negative = cell killing was -12.2% (inactive).
In the case of `O=C(O)COc1ccc(C(=O)c2cccs2)c(Cl)c1Cl` it was -12.4% (inactive) and -10% (inactive); in that of `C=CC(N)CCC(=O)O` (stereo unspecified), -2.82% (inactive); in that of `C#C[C@]1(O)CC[C@H]2[C@@H]3CCc4cc(O)ccc4[C@H]3CC[C@@]21C`, -15.9% (inactive).
Take `CC[C@H]1OC(=O)[C@H](C)C(=O)[C@H](C)[C@@H](O[C@@H]2O[C@H](C)C[C@H](N(C)C)[C@H]2O)[C@](C)(OC)C[C@@H](C)C(=O)[C@H](C)[C@H]2N(CCCCn3cnc(-c4cccnc4)c3)C(=O)O[C@]12C`: the activity, negative = cell killing is -5.03% (inactive).
On to `CN1[C@@H](CC(=O)c2ccccc2)CCC[C@H]1C[C@H](O)c1ccccc1`, for which the activity, negative = cell killing is -7.77% (inactive).
Take `CC1(C)C[C@@H]1C(=O)N/C(=C\CCCCSC[C@H](N)C(=O)O)C(=O)O`: the activity, negative = cell killing was -13% (inactive) and -12.1% (inactive).
For `O=C(O)[C@H](O)[C@@H](O)[C@H](O)[C@H](O)CO`, the activity, negative = cell killing was -3.35% (inactive) and -2.21% (inactive).
